Measurements: PubChem BioAssay (NCI)
Values joined by “and” are separate entries in the source; they are usually repeats but may differ in a detail not shown here. Equal values may be shown once. About 83,000 compounds went through this panel and 20% of them were active in at least one assay; those are over-represented in the sample as a whole.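 Percent growth is the endpoint: 0 to 100 indicates growth inhibition (40 means 60% inhibition), 0 means no net growth, and negative values indicate cell death.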 Active and inactive are the calls of the source. Rule for the calls: active = growth percent below 10; inactive = the rest.

Assays:
Assay in all cases: NCI-60 one-dose screen, 48 h (100 = growth as untreated, 0 = no growth, -100 = all killed)
Details in all cases: 10 µM unless noted
[1] = tested on: DU-145 prostate
[2] = tested on: K-562 leukemia
[3] = tested on: MALME-3M melanoma
[4] = tested on: MDA-MB-231 breast
[5] = tested on: RXF 393 renal
[6] = tested on: SF-268 CNS
[7] = tested on: SF-295 CNS
[8] = tested on: SF-539 CNS
[9] = tested on: UACC-257 melanoma
[10] = tested on: M14 melanoma
[11] = tested on: HCT-15 colon
[12] = tested on: HT29 colon
[13] = tested on: SNB-75 CNS
[14] = tested on: SNB-19 CNS
[15] = tested on: U251 CNS
[16] = tested on: PC-3 prostate
[17] = tested on: SK-MEL-5 melanoma
[18] = tested on: UACC-62 melanoma
[19] = tested on: LOX IMVI melanoma
[20] = tested on: SK-MEL-28 melanoma

SMILES	growth [1]	growth [2]	growth [3]	growth [4]	growth [5]	growth [6]	growth [7]	growth [8]	growth [9]	growth [10]	growth [11]	growth [12]	growth [13]	growth [14]	growth [15]	growth [16]	growth [17]	growth [18]	growth [19]	growth [20]
CC(C)(C)c1ccc(O)c(CNC2CCCCC2)c1	130% (inactive) and 108% (inactive)	48.7% (inactive) and 75.4% (inactive)	115% (inactive) and 97.9% (inactive)	101% (inactive) and 97.2% (inactive)	96.5% (inactive) and 59.5% (inactive)	114% (inactive) and 96.8% (inactive)	104% (inactive)	114% (inactive) and 95.6% (inactive)	108% (inactive) and 95.2% (inactive)	87.1% (inactive) and 101% (inactive)	108% (inactive) and 84.5% (inactive)	79.1% (inactive) and 95.2% (inactive)	86% (inactive) and 82.8% (inactive)	89.2% (inactive) and 90.9% (inactive)	97.6% (inactive) and 88% (inactive)	82.5% (inactive) and 83.8% (inactive)	92.6% (inactive) and 79.2% (inactive)	96.6% (inactive) and 79.7% (inactive)	86.2% (inactive) and 97.6% (inactive)	105% (inactive) and 98.3% (inactive)
CN(C)c1ccc(C(=C2C=CC(=[N+](C)C)C=C2)c2ccccc2Cl)cc1	-97% (active)	7.59% (active)	-56.3% (active) and -46.1% (active)	-36.9% (active) and -66.9% (active)	-84.3% (active)	-84.1% (active)	-30.4% (active) and -25.8% (active)	-58.9% (active) and -92.1% (active)	-77.7% (active)	-62.8% (active) and -95.3% (active)	6.9% (active) and -30.6% (active)	-38.3% (active) and -24% (active)	-58.6% (active) and -96.1% (active)	-96.9% (active) and -95.6% (active)	-58.3% (active) and -97.7% (active)	-19.5% (active)	-100% (active) and -96.9% (active)	-70.6% (active) and -73.3% (active)	-57.2% (active) and -97.2% (active)	-93.7% (active) and -96.8% (active)
COC(=O)[C@H]1CCCN1C(=O)C1CCCN1C(=O)[C@@H](Cc1ccccc1)NC(=S)Nc1cc(C(F)(F)F)cc(C(F)(F)F)c1 (stereo not given in full)	117% (inactive) and 91.4% (inactive)	103% (inactive) and 65.2% (inactive)	109% (inactive) and 98.8% (inactive)	95.9% (inactive) and 75.4% (inactive)	108% (inactive) and 84.8% (inactive)	105% (inactive) and 86.9% (inactive)	89.4% (inactive)	102% (inactive) and 96.1% (inactive)	108% (inactive) and 95.4% (inactive)	113% (inactive) and 105% (inactive)	95.8% (inactive) and 75.5% (inactive)	111% (inactive) and 72.6% (inactive)	85.4% (inactive) and 73.3% (inactive)	92.1% (inactive) and 86.7% (inactive)	98.8% (inactive) and 77% (inactive)	101% (inactive) and 53.3% (inactive)	100% (inactive) and 88.2% (inactive)	94.7% (inactive) and 90.3% (inactive)	103% (inactive) and 88.1% (inactive)	109% (inactive) and 99.4% (inactive)
O=C(CN1CCN(c2cc3c(cc2F)c(=O)c(C(=O)O)cn3C2CC2)CC1)Nc1ccc(Cl)cc1	99.1% (inactive) and 103% (inactive)	68.1% (inactive) and 67.9% (inactive)	91.8% (inactive) and 91.1% (inactive)	60.2% (inactive) and 70.1% (inactive)	74.7% (inactive) and 84.3% (inactive)	91.2% (inactive) and 92.5% (inactive)	87.9% (inactive) and 96.6% (inactive)	86.9% (inactive) and 85.6% (inactive)	57% (inactive) and 88.4% (inactive)	81.8% (inactive) and 92% (inactive)	83% (inactive) and 92.3% (inactive)	57.9% (inactive) and 100% (inactive)	79.7% (inactive)	83.1% (inactive) and 90.9% (inactive)	44.2% (inactive) and 102% (inactive)	80.1% (inactive) and 89.1% (inactive)	71.1% (inactive) and 83.5% (inactive)	63.6% (inactive) and 57.8% (inactive)	61.1% (inactive) and 72.4% (inactive)	87.1% (inactive) and 84% (inactive)
COc1ccc2cc3[n+](cc2c1OC)CCc1cc2c(cc1-3)OCO2	92.5% (inactive) and 78.4% (inactive)	41.1% (inactive) and 40% (inactive)	31.6% (inactive) and 42% (inactive)	81.7% (inactive) and 87.5% (inactive)	89.1% (inactive) and 60.9% (inactive)	42.9% (inactive) and 40.7% (inactive)	19.3% (inactive) and 45.1% (inactive)	68.6% (inactive) and 82.9% (inactive)	48.1% (inactive) and 88.5% (inactive)	83.2% (inactive) and 110% (inactive)	105% (inactive) and 93.4% (inactive)	93.8% (inactive) and 74.1% (inactive)	85.5% (inactive) and 81% (inactive)	38.6% (inactive) and 42.2% (inactive)	25.2% (inactive) and 28.7% (inactive)	60.1% (inactive) and 60.6% (inactive)	7.33% (active) and 24.3% (inactive)	54.8% (inactive) and 64.9% (inactive)	83.6% (inactive) and 86.5% (inactive)	94% (inactive)
Cc1ccc(-c2noc(CC(=O)c3ccc([N+](=O)[O-])cc3)n2)cc1	101% (inactive)	89.1% (inactive)	110% (inactive)	104% (inactive)	102% (inactive)	95.6% (inactive)	99% (inactive)	98.2% (inactive)	107% (inactive)	96.5% (inactive)	98.3% (inactive)	101% (inactive)	94.6% (inactive)	106% (inactive)	96.8% (inactive)	98.6% (inactive)	91.6% (inactive)	91.1% (inactive)	89.5% (inactive)	105% (inactive)
O=C1OC(Oc2ccc(Br)cc2)(c2ccccc2)c2ccccc21 (stereo not given)	97.1% (inactive) and 84.1% (inactive)	70.1% (inactive)	89.5% (inactive)	86.4% (inactive) and 107% (inactive)	82.7% (inactive) and 82.3% (inactive)	91.7% (inactive) and 76% (inactive)	83.1% (inactive) and 82.3% (inactive)	104% (inactive) and 98.5% (inactive)	88.5% (inactive) and 90.9% (inactive)	96.4% (inactive) and 98.2% (inactive)	69.6% (inactive) and 58.6% (inactive)	74.6% (inactive) and 70.6% (inactive)	61.2% (inactive) and 77.1% (inactive)	88.8% (inactive) and 102% (inactive)	78.9% (inactive) and 58.5% (inactive)	80.7% (inactive) and 63.6% (inactive)	97.3% (inactive)	73.8% (inactive) and 83.9% (inactive)	77.5% (inactive) and 83.2% (inactive)	101% (inactive) and 120% (inactive)
COc1ccc(-c2cn[nH]c2-c2cc(OC)c(OC)c(OC)c2)cc1N	13.8% (inactive) and 3.66% (active)	11% (inactive) and 11.5% (inactive)	78.7% (inactive) and 44.3% (inactive)	22.9% (inactive) and 14.6% (inactive)	19.3% (inactive)	26.5% (inactive) and 48.8% (inactive)	3.28% (active) and 17.5% (inactive)	1.73% (active) and -4.41% (active)	66.7% (inactive)	10.5% (inactive) and 15% (inactive)	8.28% (active) and 13.1% (inactive)	1.51% (active) and 10.1% (inactive)	57.5% (inactive) and 20.3% (inactive)	34.4% (inactive) and 34.1% (inactive)	9.51% (active) and 19.3% (inactive)	19.1% (inactive) and 27.2% (inactive)	-40.3% (active) and -49.2% (active)	46.1% (inactive) and 32.6% (inactive)	35.2% (inactive) and 28.5% (inactive)	49.7% (inactive) and 62.5% (inactive)
